Source: PubChem BioAssay
AmpC no deterg: AmpC beta-lactamase inhibition without detergent; hit rate 0.52% among 330,000; AmpC nitrocefin hydrolysis, absorbance 480 nm, 0.0001% Triton; Potency, µM (top dose mostly 57.1 µM), for inactives: top-dose activity change, negative = inhibition, most hits filed as inhibitors; P00811; AID 485341;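 further: plate controls were no compound for no effect and no enzyme for full effect; nearly all actives have a fitted effect of over 20% in size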
Target sequence (P00811 whole entry, looked up): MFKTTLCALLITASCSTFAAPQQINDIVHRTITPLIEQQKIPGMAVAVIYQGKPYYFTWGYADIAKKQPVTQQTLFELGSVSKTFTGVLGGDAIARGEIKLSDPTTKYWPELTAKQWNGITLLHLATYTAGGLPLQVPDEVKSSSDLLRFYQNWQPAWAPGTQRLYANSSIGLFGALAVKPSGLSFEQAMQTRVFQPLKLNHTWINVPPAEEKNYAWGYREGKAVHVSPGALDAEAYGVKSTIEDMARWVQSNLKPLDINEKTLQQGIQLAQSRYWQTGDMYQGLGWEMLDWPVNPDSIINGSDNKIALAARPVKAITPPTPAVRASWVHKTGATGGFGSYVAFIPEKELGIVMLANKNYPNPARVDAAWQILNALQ
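20 mM phosphate pH 7.0 + 0.01% (detergent screen) or 0.0001% Triton X-100; 5.3 nM AmpC reagent; cpd preinc 15 min RT; nitrocefin (800 uM stock) to start; A480 q20 s × 4 min; Activity was normalised to no-enzyme and no-compound control wells.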
AmpC detergent: AmpC beta-lactamase inhibition with detergent present | hit rate 0.041% among 370,000 | AmpC hydrolysis of nitrocefin, absorbance 480 nm, 0.01% Triton | Potency, µM (top dose mostly 114 µM), without a hit: at the top dose activity change, negative = inhibition, most hits filed as inhibitors | AID 485294;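 further: 0% = no-compound wells and -100% = no-enzyme wells; nearly all actives have a fitted effect of over 25% in size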
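20 mM phosphate pH 7.0 + 0.01% (detergent screen) or 0.0001% Triton X-100; 5.3 nM AmpC reagent; cpd preinc 15 min RT; nitrocefin (800 uM stock) to start; A480 q20 s × 4 min; Activity was normalised to no-enzyme and no-compound control wells.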
AMA1 RON2 block: disrupts binding of P. falciparum AMA1 to RON2 | Potency, µM (doses to about 58.2 µM), inactives show at the highest dose activity change, negative = inhibition, usual class: inhibitors | AlphaScreen AMA1-biotinylated RON2 peptide binding | AID 720542 | hit rate 0.2% among 360,000;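 further: 0% = vehicle wells and -100% = peptide control; nearly all actives have a fitted effect of over 45% in size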
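AMA1 (3D7) with his tag at 25 nM final met compounds first, then biotinylated RON2 peptide at 25 nM; detection used donor plus acceptor beads, 10 µg/mL apiece, read by AlphaScreen after 30 min at room temperature.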
HCV inhibitor: inhibitors of hepatitis C virus infection. Huh7.5.1 HCVcc-Cre infection, luciferase reporter, 44 h. Potency, µM (doses to about 41.8 µM), for inactives: top-dose activity change, negative = inhibition, actives largely listed as inhibitors. hit rate 3.4% among 340,000
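Cells (1,000/well) were plated 4 h before compound, then infected with HCVcc-Cre virus (~0.5 moi). After 44 h further culture, infection was read as luciferase luminescence following a 15 min substrate incubation at room temperature.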
Pf growth 48h: inhibits P. falciparum growth in the first generation, 48 h; P. falciparum luciferase growth in erythrocytes, 48 h; Potency, µM (highest dose often 28.7 µM), inactives show at the highest dose activity change, negative = inhibition, hits mostly inhibitors; hit rate 5.9% among 310,000
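Compounds are pin-transferred into medium, infected erythrocytes (2% hematocrit, 0.1% parasitemia final) are added, and plates sit one parasite generation at 37 C in 5% CO2. Detection reagent is then added and luminescence measured.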
Pf growth 96h: P. falciparum growth inhibition at 96 hours; P. falciparum luciferase reporter growth, 96 h; Potency, µM (top dose mostly 28.7 µM), for the others: top-dose activity change, negative = inhibition, most hits filed as inhibitors; hit rate 6.9% among 320,000
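Luminescence readout: decreased luciferase signal marks inhibited growth of reporter-expressing P. falciparum in infected red cells (2% hematocrit, 0.05% parasitemia final), exposed to compound two generations (96 h, 37 C, 5% CO2).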
* = called active by the depositor; ? = inconclusive; / = no result given; ! = a repeat was not active. This is a sample that favours compounds with a hit; in the whole collection about 11% have one here. The call rests on the fitted dose curve; in most records, active means well fitted curve in the direction sought with a large enough effect; inconclusive means small, poorly fitted or top-dose-only effect, or another doubt; inactive means no such curve, though single readings can be large; an effect the other way counts as inactive or inconclusive. Unless noted, on the % scale 0 is the no-effect control and ±100 the full control effect; potency means the concentration at half of the fitted maximal effect.

SMILES	AmpC no deterg	AmpC detergent	AMA1 RON2 block	HCV inhibitor	Pf growth 48h	Pf growth 96h
Cn1c(CC(=O)Nc2ccc(Cl)c(Cl)c2)n[nH]c1=S	-34%	-8%	85%	-2%	-3%	0.074µM*
CN(CC(=O)Nc1ccc(OC(F)(F)F)cc1)C(=O)c1ccc(N2CCCC2=O)cc1	41%	-1%	-1%	4.5µM*	-15%	-21%
O=C1CN(C(=O)COC(=O)c2ccc(N3CCCCCC3)c([N+](=O)[O-])c2)c2ccccc2N1	-1%	-7%	-15%	?	?	6.6µM*
CCOc1ccccc1N(C)C(=O)c1cc2c(=O)n(CC)c3ccccc3c2s1	108%	7%	4%	2µM*	?	?
CC#C[C@]1(O)CC[C@H]2[C@@H]3CCC4=CC(=O)CCC4=C3[C@@H](c3ccc(N(C)C)cc3)C[C@@]21C	82%	-7%	?	35µM*!	13µM*	6.7µM*
CCC(=O)NC(c1ccc(OC)cc1)c1c(O)ccc2ccccc12 (stereo not drawn)	-13%	5%	10%	-13%	?	-17%
Cc1ccc2cc(CN(CCN3CCOCC3)Cc3nnnn3Cc3ccco3)c(=O)[nH]c2c1C	3%	-11%	6%	10%	-15%	?
Cc1csc2nc(-c3cccc(NC(=O)c4ccc(S(N)(=O)=O)cc4)c3)cn12	/	1%	/	/	/	/
COc1ccc(OCCn2cc(C(=O)c3ccco3)c3ccccc32)cc1	/	23%	/	/	/	/
COc1ccc(NCc2ccccc2[N+](=O)[O-])cc1OC	9%	0%	-28%	-5%	?	?
CCOC(=O)C1CCCN(C(=O)c2ccccc2Oc2ccccc2)C1 (stereo not drawn)	35%	?	-6%	15%	-17%	1.3µM*
CCOCCn1ccc2c(OCC(=O)Nc3cccc([N+](=O)[O-])c3)cccc2c1=O	/	9%	/	/	/	/
COc1cc(OC)cc(C(=O)NC(c2ccccc2)c2ccccc2)c1	30%	?	15%	-7%	?	12µM*
COc1ccccc1C(=O)n1nc(-c2ccccc2)nc1NCc1ccc(Cl)cc1	/	-4%	/	/	/	/
Cc1ccccc1OCCn1cc(C(=O)C(=O)N2CCOCC2)c2ccccc21	219%	-11%	10%	1%	?	-1%
Cc1cc(/C=C2\Sc3ccccc3N2C)cc(C)[n+]1CC1CCCO1 (stereo not drawn)	1%	-12%	1%	2.5µM*	?	?
COc1cccc(C2=NOC(C(=O)N3CCOCC3)C2)c1 (stereo not drawn)	-16%	5%	12%	5%	159%	1.7µM*
Cc1nc2ncnn2c(C)c1CCC(=O)NC(C)CCc1ccco1 (stereo not drawn)	-6%	-2%	-1%	14%	10%	12µM*
Cc1cccc(C(=O)Nc2ccc(NC(=O)Cc3ccc(Cl)cc3)cc2)c1	-17%	0%	2%	32%	16%	12µM*
N=c1c2c(ncn1CCCO)Oc1ccc3ccccc3c1C2c1ccccc1 (stereo not drawn)	122%	1%	-4%	?	?	?
CCc1ccc(N2C(=O)CSC23C(=O)N(Cc2cccc(OC)c2)c2ccccc23)cc1 (stereo not drawn)	/	25%	/	/	/	/
COc1ccccc1-c1nc(C#N)c(N2CCc3ccccc3C2)o1	2%	-8%	?	11µM*	-30%	?
COc1ccc(CCNC(=O)C/C(C)=N/NC(=O)c2ccc(N)cc2)cc1OC	?	3%	40%	?	40%	?
COc1cccc(CC(=O)Nc2cc(S(=O)(=O)N3CCOCC3)ccc2OC)c1	-16%	-17%	-2%	1%	-11%	?
COc1ccc(-n2c(O)c(C(C)=NCCc3c[nH]c4ccccc34)c(=O)[nH]c2=O)cc1	-24%	12%	1%	-6%	12µM*	?
SMILES	AmpC no deterg	AmpC detergent	AMA1 RON2 block	HCV inhibitor	Pf growth 48h	Pf growth 96h
O=C(CSc1nc2ccccc2c(=O)[nH]1)Nc1ccc(S(=O)(=O)N2CCCC2)cc1	-43%	-12%	-13%	?	-16%	2.3µM*
CCCCN(CCCC)CCCN1CC(=O)N2[C@@H](Cc3c([nH]c4ccccc34)C2(C)C)C1=O	15%	-6%	-9%	1%	9.3µM*	?
COc1ccc(NC(=O)c2oc3ccccc3c2NC(=O)COc2ccc(C(C)C)cc2)c(OC)c1	/	3%	/	/	/	/
O=C(CCc1ccccc1O)N/N=C/c1ccc(Sc2cccc3cccnc23)o1	-45%	-1%	29%	?	/	3.7µM*
CN=c1scc(C)n1/N=C/c1cc(Br)c(O)c(Br)c1	-38%	2%	-10%	20%	5%	17%
CC(=O)Nc1ccc(/C=C/c2nc(-c3ccccc3O)n(-c3ccccc3)n2)cc1	/	21%	/	/	/	/
CC(C)c1cnc2c(c1SCC(=O)NCc1ccccc1Cl)c(=O)n(C)c(=O)n2C	/	8%	/	/	/	/
CC(C)OCCCNC(=O)COc1ccc2oc3c(c2c1)CCCC3	203%	7%	3%	-13%	-19%	4.1µM*
COc1cc(NC(=O)C2CCN(S(=O)(=O)c3c(C)noc3/C=C/c3cccs3)CC2)cc(OC)c1	/	0%	/	/	/	/
CCCCCCSc1ccc([C@@H]2[C@@H]3C(=O)N(CC)C(=O)[C@@H]3[C@]3(C(=O)OC)CCCCN23)cc1	53%	/	11%	-24%	/	/
COc1ccccc1CNS(=O)(=O)c1cccc(S(=O)(=O)N2CCOCC2)c1	-1%	-15%	0%	-12%	-18%	/
Cc1ccc(NC(=O)C2CCN(S(=O)(=O)c3ccc4c(c3)CC(C)N4C(=O)C3CCC3)CC2)nc1 (stereo not drawn)	63%	?	0%	8.9µM*	?	?
COCCNC(=O)Cn1nc(N2CCN(c3ccccc3OC)CC2)ccc1=O	/	5%	/	/	/	/
Cc1ccc(C2=NNC(c3ccc(Cl)cc3)=Nc3ccccc32)o1	-31%	-17%	-11%	?	10µM*	10µM*
C[C@]12CC[C@@H]3c4ccc(O)cc4CC[C@H]3[C@@H]1C[C@H](O)C2O (stereo partly drawn)	/	/	/	/	-14%	?
CN(C)S(=O)(=O)c1cccc2c1C(=O)c1ccccc1C2=O	-1%	-18%	-18%	-2%	12µM*	10µM*
